Assay results: PubChem BioAssay (NCI)
This is part of a sample that, as a whole, favours compounds with a hit. Of some 83,000 tested, about 20% had one in any assay.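 Cells were grown in 96-well plates and exposed to the test compound at a single concentration for 48 hours; results are reported as percent growth, with values below 10 considered active.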 The source made the active and inactive calls.

System: UACC-62 melanoma
Assay: NCI-60 one-dose screen, 48 h (100 = growth as untreated, 0 = no growth, -100 = all killed)
Details: 10 µM unless noted

| SMILES | growth |
| --- | --- |
| O=C(CSc1nccc(=O)[nH]1)Nc1ccc(-c2nc3ccccc3[nH]2)cc1 | 99.7% (inactive) |
| N[C@@H](Cc1cn(-c2ccnc3ccccc23)nn1)C(=O)O | 95.4% (inactive) |
| CCOC(=O)c1c(Nc2ccccc2)nn2c(N)c(C#N)c(-c3ccc(F)cc3)nc12 | 84.6% (inactive) |
| O=C(N/N=C/c1ccc([N+](=O)[O-])o1)c1[nH]c2ccc(Br)cc2c1-c1ccccc1 | 6.4% (active) |
| CN(C)CCCNc1c2ccc(Cl)cc2nc2c1oc1ccc(Cl)cc12 | 12.6% (inactive) |
| Cc1c(NC(=O)CSc2nc3sc4c(c3c(=O)n2-c2ccc(Cl)cc2)CCCC4)c(=O)n(-c2ccccc2)n1C | 83.1% (inactive) |
| CC(C)(C)Nc1nc2c(OCCc3ccccc3)cccn2c1-c1ccc(Cl)cc1 | 11.1% (inactive) |
| CN(C)CCCNc1c2ccc(Cl)cc2nc2c1oc1ccccc12 | 13.4% (inactive) |
| COc1ccccc1C(=O)CSc1nc(Nc2ccc(S(N)(=O)=O)cc2)c2ccccc2n1 | 88.6% (inactive) |
| COc1ccccc1/C=C/C=N/NC1=NC2C(S1)N(C)C(=O)N2C (stereo not given) | 46.7% (inactive) |
| COc1cccc(N2CCN(c3ncnc4c3[nH]c3ccc(F)cc34)C[C@@H]2C)c1 | -70.8% (active) |
| O=C(CSc1nnc(-c2ccc3nc(-c4ccc(Cl)cc4)[nH]c3c2)o1)Nc1ccc(C(=O)/C=C/c2ccc(Cl)cc2)cc1 | 83.2% (inactive) |
| Cc1nc2cnc(N)c(C#Cc3cncc(C(=O)Nc4ccc(Cl)c(C(F)(F)F)c4)c3)c2nc1C | 39.7% (inactive) |
| Cc1ccc(C(=O)Nc2cccc(C(F)(F)F)c2)cc1Nc1nc(-c2cnccn2)nc2c1cnn2C | 17.9% (inactive) |
| CC(=O)Oc1ccccc1C(=O)Nc1cc(C(C)C)ccc1C | 16.9% (inactive) |
| COc1ccc(/C=N/NC(=O)c2[nH]c3ccc(Br)cc3c2-c2ccccc2)s1 | 42.4% (inactive) |
| O=C(CN1C(=O)/C(=C/c2ccccc2)SC1=S)N1CCOCC1 | 93.4% (inactive) |
| COc1ccc(-c2nc3ccc(-c4nnc(SCC(=O)Nc5ccc(C(=O)/C=C/c6ccc(Cl)cc6)cc5)o4)cc3[nH]2)cc1OC | 98% (inactive) |
| CN1C(=S)N(C)C2C1NN=C1SC(c3ccccc3)=CC(=O)N12 (stereo not given) | 78.3% (inactive) |

| SMILES | growth |
| --- | --- |
| CN(C)c1ccc(/C=C2\Cc3c(F)ccc(Br)c3C2=O)cc1 | 83.3% (inactive) |
| CN(C)S(=O)(=O)c1oc(-c2ccccc2)nc1C#N | 97.9% (inactive) |
| CC(C)(C)OC(=O)N1C(=O)c2c(c3c4ccccc4[nH]c3c3ccc4ccccc4c23)C1=O | 60.3% (inactive) |
| Cc1[nH]nc2ncc(C#Cc3cncc(C(=O)Nc4ccc(CN5CCN(C)CC5)c(C(F)(F)F)c4)c3)cc12 | -15.8% (active) |
| C#Cc1nc(C2=C(C)C(=N\O)/C(=N/O)C2)cs1 | 91.8% (inactive) |
| O=c1[nH]c2ccccc2cc1CSc1ccccc1Nc1nccc(-c2ccc(C(F)(F)F)cc2)n1 | 70.4% (inactive) |
| COC1CCN(Cc2ccc3c(NNC(=O)c4cnccn4)nc4cc(F)ccc4n23)C1 (stereo not given) | 20.7% (inactive) |
| O=C(CN1CCOCC1)NNc1ncnc2ccccc12 | 83.1% (inactive) |
| Cn1c(SCC(=O)Nc2ccc(-c3nc4ccc([N+](=O)[O-])cc4[nH]3)cc2)nc2ccccc2c1=O | 75% (inactive) |
| O=C(CSc1nc2sc3c(c2c(=O)n1-c1ccc(Cl)cc1)CCCC3)N/N=C/c1ccc(F)cc1 | 97% (inactive) |
| O=c1/c(=C\c2ccc(-c3ccccc3)o2)sc2nc(-c3ccccc3)nn12 | 98.7% (inactive) |
| COC(=O)C1CCCN(S(=O)(=O)/N=C2\NC(=O)NC2=C(Cl)Cl)C1 (stereo not given) | 94% (inactive) |
| Clc1ccc2c(NCCCN3CCOCC3)c3oc4ccc(Cl)cc4c3nc2c1 | 98.7% (inactive) |
| N#Cc1nc(-c2ccccc2)oc1N1CC[C@@H](CO)C1 | 92.4% (inactive) |
| O=C(c1ccc(O)cc1)C1[C@H](c2ccc(Cl)cc2)[C@@H](c2ccccc2)NC12C(=O)Nc1ccc(Cl)cc12 (stereo not given in full) | 53.6% (inactive) |
| COc1cccc(OC)c1-c1nnn(C)c1C(=S)N1CCN(c2ccc([N+](=O)[O-])cc2Cl)CC1 | 69.1% (inactive) |
| CCCC(=O)NC(c1cccc(N(C)C)c1)c1cc(C)c2cccnc2c1O (stereo not given) | 46.1% (inactive) |
| CC(=O)Oc1ccccc1C(=O)Nc1ccc(C(=O)/C=C/c2ccncc2)cc1 | 50.3% (inactive) |
| C#Cc1nc(C2=C(C)C(OC(=O)CCC(=O)O)CC2)cs1 (stereo not given) | 95.3% (inactive) |

System: LOX IMVI melanoma
Assay: as above
Details: 10 µM unless noted

| SMILES | growth |
| --- | --- |
| O=C(CSc1nccc(=O)[nH]1)Nc1ccc(-c2nc3ccccc3[nH]2)cc1 | 96.9% (inactive) |
| N[C@@H](Cc1cn(-c2ccnc3ccccc23)nn1)C(=O)O | 102% (inactive) |
| CN(C)CCCNc1c2ccc(Cl)cc2nc2c1oc1ccc(Cl)cc12 | -93.7% (active) |
| Cc1c(NC(=O)CSc2nc3sc4c(c3c(=O)n2-c2ccc(Cl)cc2)CCCC4)c(=O)n(-c2ccccc2)n1C | 89.5% (inactive) |
| CC(C)(C)Nc1nc2c(OCCc3ccccc3)cccn2c1-c1ccc(Cl)cc1 | 2.87% (active) |
| CN(C)CCCNc1c2ccc(Cl)cc2nc2c1oc1ccccc12 | -83.4% (active) |
| COc1ccccc1C(=O)CSc1nc(Nc2ccc(S(N)(=O)=O)cc2)c2ccccc2n1 | 16.1% (inactive) |
| COc1ccccc1/C=C/C=N/NC1=NC2C(S1)N(C)C(=O)N2C (stereo not given) | 35.3% (inactive) |
| COc1cccc(N2CCN(c3ncnc4c3[nH]c3ccc(F)cc34)C[C@@H]2C)c1 | 0.646% (active) |
| O=C(CSc1nnc(-c2ccc3nc(-c4ccc(Cl)cc4)[nH]c3c2)o1)Nc1ccc(C(=O)/C=C/c2ccc(Cl)cc2)cc1 | -24.2% (active) |
| Cc1nc2cnc(N)c(C#Cc3cncc(C(=O)Nc4ccc(Cl)c(C(F)(F)F)c4)c3)c2nc1C | -77.4% (active) |
| Cc1ccc(C(=O)Nc2cccc(C(F)(F)F)c2)cc1Nc1nc(-c2cnccn2)nc2c1cnn2C | 62.3% (inactive) |
| CC(=O)Oc1ccccc1C(=O)Nc1cc(C(C)C)ccc1C | 12.4% (inactive) |
| O=C(CN1C(=O)/C(=C/c2ccccc2)SC1=S)N1CCOCC1 | -34.9% (active) |
| COc1ccc(-c2nc3ccc(-c4nnc(SCC(=O)Nc5ccc(C(=O)/C=C/c6ccc(Cl)cc6)cc5)o4)cc3[nH]2)cc1OC | 3.17% (active) |
| CN1C(=S)N(C)C2C1NN=C1SC(c3ccccc3)=CC(=O)N12 (stereo not given) | 92.2% (inactive) |
| CN(C)S(=O)(=O)c1oc(-c2ccccc2)nc1C#N | -80.7% (active) |
| CC(C)(C)OC(=O)N1C(=O)c2c(c3c4ccccc4[nH]c3c3ccc4ccccc4c23)C1=O | 57.5% (inactive) |
| Cc1[nH]nc2ncc(C#Cc3cncc(C(=O)Nc4ccc(CN5CCN(C)CC5)c(C(F)(F)F)c4)c3)cc12 | -23.4% (active) |
| O=c1[nH]c2ccccc2cc1CSc1ccccc1Nc1nccc(-c2ccc(C(F)(F)F)cc2)n1 | 19.8% (inactive) |
| COC1CCN(Cc2ccc3c(NNC(=O)c4cnccn4)nc4cc(F)ccc4n23)C1 (stereo not given) | 5.96% (active) |
| O=C(CN1CCOCC1)NNc1ncnc2ccccc12 | 9.78% (active) |
| O=C(CSc1nc2sc3c(c2c(=O)n1-c1ccc(Cl)cc1)CCCC3)N/N=C/c1ccc(F)cc1 | 95.9% (inactive) |
| O=c1/c(=C\c2ccc(-c3ccccc3)o2)sc2nc(-c3ccccc3)nn12 | 95.9% (inactive) |
| Clc1ccc2c(NCCCN3CCOCC3)c3oc4ccc(Cl)cc4c3nc2c1 | -82.8% (active) |
| O=C(c1ccc(O)cc1)C1[C@H](c2ccc(Cl)cc2)[C@@H](c2ccccc2)NC12C(=O)Nc1ccc(Cl)cc12 (stereo not given in full) | 26.8% (inactive) |
| CC(=O)Oc1ccccc1C(=O)Nc1ccc(C(=O)/C=C/c2ccncc2)cc1 | -73.6% (active) |
